What is called AC50 is the midpoint of the concentration-response curve, whichever way the signal moves.

Data on 13 molecules can be found in PubChem BioAssay (EPA / NIEHS).

Inconclusive results are not listed. The source made the active and inactive calls. The calls were made as follows, unless noted: active = hit-call score of the fitted dose curve at least 0.9, where 1 is the maximum; inconclusive = response in the unintended direction; inactive = score below 0.9.

Experiment [1] can be described thus: Tanguay_ZF_120hpf_BRAI_legacy: (Legacy) Oregon State University Tanguay Lab 120 Hour Post-fertilization zebrafish Assay for Brain Malformation (AID 2283641). A digest of the protocol:
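Binary brightfield scoring of brain malformation at 120 hpf in Tropical 5D larvae held under static exposure at 28C (0.64% v/v DMSO), non-mortality endpoints skipped if dead. Positive control: 5uM trimethyltin chloride; fit versus DMSO.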

Experiment [2] can be described thus: Tanguay_ZF_120hpf_SOMI_legacy: (Legacy) Oregon State University Tanguay Lab 120 Hour Post-fertilization zebrafish Assay for Somite Malformation (AID 2283647). In a few lines:
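Binary somite-defect scoring at 120 hpf, omitted for embryos that died, in wild-type (Tropical 5D) zebrafish with chorion removed by pronase at 4 hpf; static exposure began 6 hpf, single embryos per well, 28C, 0.64% DMSO; fitted positive versus DMSO.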

Experiment [3] is described as follows: Tanguay_ZF_120hpf_PFIN_legacy: (Legacy) Oregon State University Tanguay Lab 120 Hour Post-fertilization zebrafish Assay for Pectoral Fin Malformation (AID 2283648).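 Also: each larva judged yes or no for fin defect by brightfield with dead larvae skipped.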 In a few lines: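 Binary pectoral fin malformation call at 120 hpf by brightfield microscopy; 5D wild-type zebrafish, chorion removed at 4 hpf, one embryo per well from 6 hpf, static exposure at 28C; DMSO (0.64% final) as baseline.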

Experiment [4] in a line: Tanguay_ZF_120hpf_CFIN_legacy: (Legacy) Oregon State University Tanguay Lab 120 Hour Post-fertilization zebrafish Assay for Caudal Fin Malformation (AID 2283649). In a few lines: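 Binary brightfield scoring of caudal fin defects at 120 hpf after static, light-shielded exposure at 28C from 6 hpf. Tropical 5D embryos, chorion removed with pronase at 4 hpf, final DMSO 0.64%.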

A short description of experiment [5]: Tanguay_ZF_120hpf_PIG_legacy: (Legacy) Oregon State University Tanguay Lab 120 Hour Post-fertilization zebrafish Assay for Pigmentation Malformation (AID 2283650). A digest of the protocol:
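Brightfield scoring of pigmentation malformation at 120 hpf, recorded as binary present/absent per larva. Exposure: dechorionated 5D wild-type embryos, one per well, static from 6 hpf at 28C, final DMSO 0.64% (vol/vol). Dead embryos not scored.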

Experiment [6] in a line: Tanguay_ZF_120hpf_CIRC_legacy: (Legacy) Oregon State University Tanguay Lab 120 Hour Post-fertilization zebrafish Assay for Circulatory Malformation (AID 2283651). In a few lines:
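Binary circulatory malformation call at 120 hpf by brightfield imaging of zebrafish larvae; chorion removed at 4 hpf, static exposure from 6 hpf in sealed dark plates at 28C, final DMSO 0.64%; non-mortality endpoints skipped if embryo died.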

Experiment [7] is described as follows: Tanguay_ZF_120hpf_SWIM_legacy: (Legacy) Oregon State University Tanguay Lab 120 Hour Post-fertilization zebrafish Assay for Swim Bladder Malformation (AID 2283654).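 Also: swim bladder malformation in each larva scored yes or no under brightfield.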 A digest of the protocol: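 Tropical 5D embryos dechorionated at 4 hpf; 1 embryo/well from 6 hpf; static, sealed, dark exposure at 28C until 120 hpf; final DMSO 0.64%; 5uM trimethyltin chloride positive control; swim bladder defect recorded yes/no; dead embryos not scored.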

A short description of experiment [8]: Tanguay_ZF_120hpf_TRUN_legacy: (Legacy) Oregon State University Tanguay Lab 120 Hour Post-fertilization zebrafish Assay for Truncated Body (AID 2283655). In a few lines:
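Binary presence/absence of truncated body is recorded at 120 hpf by brightfield, with non-mortality endpoints skipped after death. Exposure is static from 6 hpf in sealed dark plates at 28C, using dechorionated wild-type zebrafish, 0.64% DMSO.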

Experiment [9] in a line: Tanguay_ZF_120hpf_NC_legacy: (Legacy) Oregon State University Tanguay Lab 120 Hour Post-fertilization zebrafish Assay for Notochord and Tail Malformation (AID 2283656). In a few lines: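 Binary scoring of notochord distortion by brightfield microscopy; embryos dying were not scored. Wild-type Tropical 5D embryos, chorion removed, exposed singly and statically from 6 to 120 hpf, 28C, sealed, 0.64% DMSO.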

Read-out in experiment [10]: Broad substrate specificity ATP-binding cassette transporter ABCG2 (Homo sapiens) (UniProt Q9UNQ0)
Description: CLD_ABCG2_6hr: CellzDirect (CLD) Gene Expression Assay for ABC Transporter (ABCG2) at 6 hours (AID 2283660). In a few lines: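 ABCG2 mRNA induction measured by qNPA chemiluminescence in human primary hepatocyte cultures, 6 h post-dose. Chemicals tested at several concentrations against a 0.2% DMSO vehicle; positive-direction fit relative to DMSO.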

Read-out in experiment [11]: sulfotransferase (SULT2A), SULT2A1 (gene 6822)
Description: CLD_SULT2A_6hr: CellzDirect (CLD) Gene Expression Assay for sulfotransferase (SULT2A) at 6 hours (AID 2283669).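 Also: hits raise transcript level above the DMSO vehicle baseline.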 A digest of the protocol: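 Measured 6 h after dosing, SULT2A1 mRNA in human hepatocyte lysates was quantified by S1 nuclease protection with chemiluminescent detection. Increases fitted against 0.2% DMSO vehicle baseline; phase-contrast cytotoxicity recorded yes/no.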

Read-out in experiment [12]: kallikrein-3 (KLK3), KLK3 (gene 354)
As to the kind of experiment: LTEA_HepaRG_KLK3: Life Technologies and Expression Analysis (LTEA) Assay for kallikrein-3 (KLK3) using HepaRG (AID 2283652; active = hit-call score of the fitted dose curve at least 0.9, where 1 is the maximum; inactive = score below 0.9). The conditions noted are these: mRNA level, 48 h; actives raise or lower the signal. In a few lines: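 KLK3 transcript levels were measured by TaqMan qRT-PCR with normalisation to three housekeeping genes. HepaRG cultures received chemicals for 48 h at up to 100 uM (half-log, 8 points, 0.5% DMSO vehicle), fitted in both directions against DMSO.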

Read-out in experiment [13]: solute carrier (SLC22A6), SLC22A6 (gene 9356)
Description: LTEA_HepaRG_SLC22A6: Life Technologies and Expression Analysis (LTEA) Assay for solute carrier (SLC22A6) using HepaRG (AID 2283653; active = hit-call score of the fitted dose curve at least 0.9, where 1 is the maximum; inactive = score below 0.9). Conditions: mRNA level, 48 h; actives raise or lower the signal. A digest of the protocol: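 SLC22A6 transcript was measured by TaqMan qRT-PCR, normalized to three housekeeping genes, after 48 h duplicate exposure of HepaRG cells (100 uM top, half-log steps, 0.5% DMSO); bidirectional fit against vehicle.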

Read-out in experiment [14]: solute carrier (SLC10A1), SLC10A1 (gene 6554)
Description: LTEA_HepaRG_SLC10A1: Life Technologies and Expression Analysis (LTEA) Assay for solute carrier (SLC10A1) using HepaRG (AID 2283657; active = hit-call score of the fitted dose curve at least 0.9, where 1 is the maximum; inactive = score below 0.9). The conditions noted are these: mRNA level, 48 h; actives raise or lower the signal. In a few lines: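 HepaRG, 48 h exposure, 8-pt half-log curve from 100 uM in 0.5% DMSO, duplicates. Read-out: TaqMan qRT-PCR of SLC10A1 mRNA, normalized to three housekeeping genes. Gain/loss fit vs DMSO baseline.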

Read-out in experiment [15]: matrix metalloproteinase-1 (MMP1), MMP1 (gene 4312)
Description: LTEA_HepaRG_MMP1: Life Technologies and Expression Analysis (LTEA) Assay for matrix metalloproteinase-1 (MMP1) using HepaRG (AID 2283658; active = hit-call score of the fitted dose curve at least 0.9, where 1 is the maximum; inactive = score below 0.9). Conditions: mRNA level, 48 h; actives raise or lower the signal. In a few lines: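 qRT-PCR (TaqMan, Fluidigm arrays) of MMP1 transcript, normalized against three housekeeping genes and fitted in both directions relative to 0.5% DMSO vehicle. Human HepaRG cultures received duplicate 48 h exposures across 8 points, highest 100 uM with half-log steps.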

Experiment [16] relates to Thyroperoxidase (TPO), gene 54314. Description: CCTE_Simmons_AUR_rTPO: CCTE's Amplex UltraRed Assay for Thyroperoxidase (TPO) Inhibition, Simmons Lab (AID 2283662).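 Also: potency for loss of signal meaning inhibition of peroxidase activity.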 A digest of the protocol: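 Endpoint is decreased Amplex UltraRed fluorescence after a 30-min, 37C reaction of rat thyroid microsomes with 300 uM H2O2. Eight test concentrations (5 nM–87.5 uM final) in 0.5% DMSO, three biological replicates each.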

Experiment [17] can be described thus: Tanguay_ZF_120hpf_TR_legacy: (Legacy) Oregon State University Tanguay Lab 120 Hour Post-fertilization zebrafish Assay for Touch Response (AID 2283667). In a few lines:
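Binary touch-response call at 120 hpf, analysed as gain of signal versus DMSO baseline. Wild-type 5D larvae, static exposure at 28C, 0.64% DMSO final; 5uM trimethyltin chloride as positive control.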

Read-out in experiment [18]: organic anion transporter (SLCO1B1), SLCO1B1 (gene 10599)
Description: CLD_SLCO1B1_6hr: CellzDirect (CLD) Gene Expression Assay for organic anion transporter (SLCO1B1) at 6 hours (AID 2283668).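 Also: active means mRNA induction above DMSO baseline.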 In a few lines: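 SLCO1B1 mRNA induction measured 6 h after dosing by quantitative nuclease protection with chemiluminescent read-out, in human primary hepatocyte cultures given chemicals at several concentrations (vehicle 0.2% DMSO). Increase over DMSO baseline fitted; morphology-based cytotoxicity annotated yes/no.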

Read-out in experiment [19]: xenobiotic metabolism (CYP1A2), CYP1A2 (gene 1544)
Description: CLD_CYP1A2_6hr: CellzDirect (CLD) Gene Expression Assay for xenobiotic metabolism (CYP1A2) at 6 hours (AID 2283663). A digest of the protocol: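 mRNA levels quantified by quantitative nuclease protection assay with chemiluminescence, 6 h after dosing human primary hepatocyte cultures (two donors) across several concentrations, vehicle 0.2% DMSO. Induction fitted upward versus DMSO; phase-contrast cytotoxicity annotated.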

Read-out in experiment [20]: xenobiotic metabolism (CYP1A1), CYP1A1 (gene 1543)
Description: CLD_CYP1A1_6hr: CellzDirect (CLD) Gene Expression Assay for xenobiotic metabolism (CYP1A1) at 6 hours (AID 2283661). A digest of the protocol:
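Read-out 6 h post-dose: qNPA chemiluminescent quantitation of transcript induction against 0.2% DMSO. Cells were cultured primary human hepatocytes from two separate donor preparations; phase-contrast morphology annotated apparent cytotoxicity.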

Sequence of Broad substrate specificity ATP-binding cassette transporter ABCG2 (Homo sapiens) (Q9UNQ0 whole entry, looked up): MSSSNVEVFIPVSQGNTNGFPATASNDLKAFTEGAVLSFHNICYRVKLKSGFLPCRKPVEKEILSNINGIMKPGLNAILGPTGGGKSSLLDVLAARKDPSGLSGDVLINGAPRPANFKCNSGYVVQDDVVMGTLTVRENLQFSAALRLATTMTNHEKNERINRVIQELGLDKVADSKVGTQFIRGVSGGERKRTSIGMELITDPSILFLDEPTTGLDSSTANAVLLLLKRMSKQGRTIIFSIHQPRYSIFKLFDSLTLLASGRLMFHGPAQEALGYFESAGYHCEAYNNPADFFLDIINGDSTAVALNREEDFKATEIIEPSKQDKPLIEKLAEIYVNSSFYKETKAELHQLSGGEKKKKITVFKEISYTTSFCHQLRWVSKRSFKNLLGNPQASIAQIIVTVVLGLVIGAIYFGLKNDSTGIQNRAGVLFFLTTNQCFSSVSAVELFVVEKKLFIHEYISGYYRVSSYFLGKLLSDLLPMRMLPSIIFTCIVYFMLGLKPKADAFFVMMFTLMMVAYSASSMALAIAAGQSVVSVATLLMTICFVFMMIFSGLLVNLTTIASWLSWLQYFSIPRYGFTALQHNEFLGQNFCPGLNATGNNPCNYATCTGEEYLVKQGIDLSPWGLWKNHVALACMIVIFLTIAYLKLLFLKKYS

As for `O=C(c1ccccc1)C1CCCCC1`, the call in experiment [1], in [2], in experiment [3], in [4], in [5] and in [6] was inactive. For the same molecule, the call in [7], in [8] and in experiment [9] was inactive.

As for `CCNc1nc(N)nc(Cl)n1`, the outcome in experiment [1], in experiment [2], in experiment [3], in [4], in [5] and in experiment [6] was inactive. Further, the molecule was classed as inactive in [7], in [8], in experiment [9], in experiment [10] and in experiment [11].

As to `CCCCC(CC)CN1C(=O)C2C3C=CC(C3)C2C1=O` (stereo not drawn), the molecule was classed as inactive in experiment [1], in [2], in experiment [3], in [4], in [5] and in experiment [7]. Further, the result in experiment [8], in [9], in experiment [10] and in experiment [11] was inactive.

As for `S=C([S-])NCCNC(=S)[S-].[Mn+2]`, the result in experiment [1], in experiment [2], in [3], in [4], in [5] and in [6] was inactive. Besides, the molecule was called inactive in [12], in experiment [13], in [7], in experiment [8], in experiment [9] and in experiment [15]. Further, the result in experiment [17] and in experiment [18] was inactive. Also, the figures for the half-maximal activity concentration (AC50) in experiment [14], in [16] and in experiment [11] were 9.93 µM (active), 12.6 µM (active) and 3.97 µM (active), respectively.

Regarding `O=C(O)c1ccccc1`, the result in experiment [1], in [2], in experiment [3], in experiment [4], in [5] and in [6] was inactive. The result in [13], in [7], in experiment [8], in [9], in [14] and in [15] was inactive.

In the case of `CCOC(=O)C(C)Oc1ccc(Oc2nc3ccc(Cl)cc3o2)cc1` (stereo not drawn), the molecule was called inactive in experiment [1], in experiment [2], in experiment [3], in [5], in experiment [6] and in experiment [7]. The result in [8], in [9], in experiment [19], in [18] and in experiment [11] was inactive. Also, the AC50 in experiment [16] is 43.6 µM (active).

`COC(=O)c1ccccc1C(=O)O`: the outcome in experiment [1], in experiment [2], in experiment [4], in [5], in [6] and in experiment [12] was inactive. Further, the result in [13], in [7], in experiment [8], in [9], in experiment [14] and in experiment [15] was inactive. Besides, the molecule was classed as inactive in [10], in experiment [20] and in experiment [11].

As for `COCCO`, the molecule was classed as inactive in experiment [2], in [3], in experiment [4], in experiment [5], in experiment [6] and in experiment [13]. Further, the molecule was called inactive in [7], in [8], in [9], in [14], in experiment [15] and in [10].

Take `C#CCOC(=O)[C@@H](C)Oc1ccc(Oc2ncc(Cl)cc2F)cc1`: the call in [2], in [5], in experiment [7], in experiment [10], in experiment [18] and in experiment [11] was inactive.

With `O=C(Nc1ccc([N+](=O)[O-])cc1Cl)c1cc(Cl)ccc1O`, the molecule was called inactive in experiment [3], in experiment [4], in experiment [5], in [7], in experiment [8] and in [9]. Also, the molecule was called inactive in experiment [10] and in [18]. Further, in [16], the AC50 is 3.56 µM (active).

As to `N[C@@H](Cc1cc(I)c(Oc2ccc(O)c(I)c2)c(I)c1)C(=O)O`, the outcome in experiment [2], in experiment [3], in [4], in experiment [6] and in experiment [8] was inactive. Also, the AC50 in experiment [5] was 0.00051 µM (active); in experiment [16] it was 2.92 µM (active).

In the case of `COC(=O)CSc1cc(N=c2sc(=O)n3n2CCCC3)c(F)cc1Cl`, the molecule was classed as inactive in experiment [1], in experiment [3], in [5], in experiment [6], in experiment [7] and in experiment [8]. Also, the molecule was classed as inactive in experiment [9], in [10] and in experiment [11].

In the case of `CCCCC(CC)COC(=O)c1ccccc1C(=O)O` (stereo not drawn), the outcome in [1], in experiment [5], in [6], in experiment [7], in experiment [8] and in experiment [9] was inactive. For the same molecule, the molecule was classed as inactive in experiment [10], in [18] and in [11].
